Compound activity deposited in PubChem BioAssay by several laboratories.
TcdB inh – TcdB glycohydrolase inhibition. inhibition, % at 9.99 µM. TcdB glycohydrolase enzymatic assay, plate reader. 0.24% of 350,000 active. AID 652162; in the data active means inhibition above about 10%
Anthrax LF inh2 – blocks Bacillus anthracis lethal factor protease; multiplex microsphere protease cleavage assay, LF; inhibition, % at 10 µM; 0.12% of 360,000 active
Autofluor counter – compound fluorescence in toxin protease inhibitor counterscreen; compound autofluorescence counterscreen, microsphere flow cytometry; stronger effect = higher value; fluorescence intensity (concentration not given with the values); 3.1% of 360,000 active; AID 624483; in the data active means fluorescence intensity above about 16000; inconclusive means no clear call, values can overlap the other calls
BoNT-A LC inh2 – BoNT A light chain protease inhibition. multiplex microsphere protease substrate cleavage, flow cytometry. inhibition, % at 10 µM. 0.17% of 360,000 active. AID 588499
BoNT F protease – inhibitors of Botulinum neurotoxin F light chain protease; Multiplex microsphere protease cleavage assay, flow cytometry; inhibition, % at 10 µM; 0.22% of 360,000 active; AID 588497; in the data active means inhibition above about 35%, passing the limit was not always enough; inconclusive means no clear call, values can overlap the other calls
A number is an active result; – = inactive; ? = inconclusive; · = no result shown. The full list was thinned out, with hits kept by preference. Unless noted, no stated cut-off is given here; in the data, active means inhibition above about 30%; inconclusive means no clear call, values can overlap the other calls; inactive means below that.

SMILES	TcdB inh	Anthrax LF inh2	Autofluor counter	BoNT-A LC inh2	BoNT F protease
CCCC#Cc1ccc2c(c1)O[C@H](CN(C)CCC)[C@@H](C)CN([C@H](C)CO)S2(=O)=O	–	·	·	·	·
COc1cc2ccccc2cc1C(=O)Nc1ccc(Cc2ccncc2)cc1	·	–	21333	–	–
O=C(CSc1nc2ccccc2[nH]1)N1CCCCC1	·	–	21788	–	–
COc1cccc2cc(C(=O)Nc3ccc(S(=O)(=O)NCC4CCCO4)cc3)c(=O)oc12 (stereo unspecified)	–	–	24536	–	–
O=C(CN1C(=O)c2ccccc2C1=O)NCc1ccncc1	·	–	20208	–	–
C[C@@H]1CCCCO[C@H](CN(C)C(=O)CCC(F)(F)F)[C@H](C)CN([C@@H](C)CO)C(=O)c2cc(NS(=O)(=O)c3ccc(F)cc3)ccc2O1	–	·	·	·	·
COc1ccccc1N1CCN(c2cc(N3CCCC3)nc(C)n2)CC1	·	–	–	–	–
C[C@@H]1CN([C@H](C)CO)C(=O)c2cc(NC(=O)CCC(F)(F)F)ccc2O[C@@H](C)CCCCO[C@@H]1CN(C)Cc1ccc2c(c1)OCO2	–	·	·	·	·
Cc1nc(-c2cccnc2)sc1C(=O)Nc1cccc(C(F)(F)F)c1	·	–	22572	?	–
Cc1ccc(S(=O)(=O)N2CCN(C(=O)N3CCOCC3)C2c2ccc(N(C)C)cc2)cc1 (stereo unspecified)	·	–	21067	?	–
Cc1noc(C)c1NC(=O)N(C)C[C@@H]1Oc2ncc(C3=CCCC3)cc2C(=O)N([C@H](C)CO)C[C@@H]1C	–	·	·	·	·
CC(=O)N1[C@H](C(=O)NCCCN(C)C)[C@@H](CO)[C@@H]2Cn3c(ccc(-c4cccc(F)c4)c3=O)[C@@H]21	–	·	·	·	·
O=c1nc(N(c2ccccc2)c2ccccc2)[nH]c(=O)[nH]1	·	–	20223	?	–
Nc1ccc(Sc2ccc([N+](=O)[O-])cc2)cc1	–	–	–	–	–
Cn1c(CN2CCCCC2)nc2cc(NC(=O)c3cccc(Br)c3)ccc21	·	–	–	–	–
Cc1noc(C)c1NC(=O)Nc1cccc2c1O[C@@H](CN(C)C)[C@H](C)CN([C@H](C)CO)C2=O	–	·	·	·	·
CCn1c(=O)cc(SCC(=O)Nc2ccc3c(c2)OCCO3)c2ccccc21	·	–	20714	–	–
COC(=O)C1=C(C)NC(C)=C(C(=O)OC)C1c1cn(-c2ccccc2)nc1-c1ccco1	·	–	16749	–	–
O=C(N[C@@H]1CC[C@H](CC(=O)N2CCCCC2)O[C@@H]1CO)c1cccc(F)c1	–	·	·	·	·
CCS(=O)(=O)N1CCN(C(=O)COc2ccc(-c3ccccc3)cc2)CC1	·	–	22952	–	–
O=C(O)C1C2C=CC(C2)C1C(=O)Nc1cccc(C(F)(F)F)c1 (stereo unspecified)	–	–	–	–	50
Cc1ccc(C2CC(C(F)(F)F)n3nc(C(=O)NCc4ccco4)cc3N2)cc1 (stereo unspecified)	·	–	24280	?	–
C[C@@H]1CN([C@H](C)CO)C(=O)c2cccc(N(C)C)c2O[C@@H]1CN(C)Cc1ccc(C(=O)O)cc1	–	·	·	·	·
COc1ccc2c3c(n(C)c2c1)[C@H](CO)N(C(=O)Nc1ccc(F)cc1)CC31CN(C(=O)Nc2c(C)noc2C)C1	–	·	·	·	·
CCOc1ccc(NC(=O)c2cc3c(=O)n(C)c4ccccc4c3n2C)cc1	–	–	18920	–	–
SMILES	TcdB inh	Anthrax LF inh2	Autofluor counter	BoNT-A LC inh2	BoNT F protease
CCn1c(CSc2nc3ccccc3[nH]2)n[nH]c1=S	–	–	23009	–	–
CC1CCN(S(=O)(=O)N2CCC(C(=O)NCCN3CCOCC3)CC2)CC1	–	–	–	–	–
C[C@@H]1CCCCO[C@H](CN(C)S(=O)(=O)c2ccccc2)[C@H](C)CN([C@H](C)CO)C(=O)c2cc(NS(=O)(=O)c3ccccc3)ccc2O1	–	·	·	·	·
Cc1ccc(OCC(=O)N2CCN(C3=NS(=O)(=O)c4ccccc43)CC2)cc1	·	–	20779	–	–
O=C(Nc1nc(-c2ccccc2)cs1)C1CCCO1 (stereo unspecified)	–	–	–	?	–
O=C(N[C@@H]1CC[C@H](CC(=O)N2CCc3ccccc3C2)O[C@@H]1CO)C1CCC1	–	·	·	·	·
COc1ccccc1NC(=O)N1CCN(c2ccc(F)cc2)CC1	·	–	–	–	–
CCn1c(COc2ccccc2C)nnc1SCC(=O)Nc1ccc2c(c1)OCCO2	·	–	20676	?	–
O=C(C[C@H]1CC[C@@H]2[C@H](COC[C@@H](O)CN2Cc2cccc(C(F)(F)F)c2)O1)NCc1ccc(Cl)cc1	–	·	·	·	·
CNC(=O)C[C@@H]1CC[C@H]2[C@@H](COC[C@H](O)CN2Cc2ccc(C(F)(F)F)cc2)O1	–	·	·	·	·
COc1ccc(NC(=O)N[C@H]2CC[C@H](CCNC(=O)CCN3CCCCC3)O[C@@H]2CO)cc1	–	·	·	·	·
O=C(C[C@H]1CC[C@H]2[C@@H](COC[C@H](O)CN2CC2CCOCC2)O1)NCC1CC1	–	·	·	·	·
C[C@@H]1CN([C@@H](C)CO)C(=O)c2cc(NC(=O)Cc3ccccc3)ccc2O[C@@H](C)CCCCO[C@@H]1CN(C)S(=O)(=O)c1ccc(Cl)cc1	–	·	·	·	·
CCC(CC)NC(=O)c1ccc2c(c1)OCCO2	·	–	23941	–	–
CCOC(=O)N1CCN(CCC(=O)Nc2cc(C)ccc2C)CC1	–	–	–	–	–
C[C@@H]1CCCCO[C@H](CN(C)C(=O)C2CCCCC2)[C@H](C)CN([C@@H](C)CO)C(=O)c2cc(NC(=O)Nc3ccc4c(c3)OCO4)ccc2O1	–	·	·	·	·
CC(=O)Oc1ccc(/C=N/NC(=O)CCSc2ccccc2)cc1	11	–	–	–	–
C[C@@H]1CN([C@@H](C)CO)S(=O)(=O)c2ccc(C#CC3CC3)cc2O[C@@H]1CN(C)C(=O)c1cccnc1	–	·	·	·	·
COc1ccc(/C=C2\SC(=S)N(CCC(=O)Nc3ccc(C(=O)O)cc3)C2=O)cc1	–	–	–	–	?
Cc1ccc(NC(=S)N2CCC(N(C)CC3CCCO3)CC2)c(C)c1 (stereo unspecified)	·	–	19642	–	–
CC1(C)NC(=O)N(CC(=O)O)C1=O	·	–	17429	–	–
CCOC(=O)/C(C#N)=C/C=C1\C=Cc2ccccc2N1CC	–	46	119384	–	178
O=C(NCc1ccc2c(c1)OCO2)c1c[nH]c2ccc(S(=O)(=O)N3CCOCC3)cc2c1=O	·	–	21299	–	–
Cc1csc(NC(=O)C2CCCO2)n1 (stereo unspecified)	·	–	21132	–	–
Cc1noc(C)c1NC(=O)Nc1ccc2c(c1)C(=O)N([C@@H](C)CO)C[C@@H](C)[C@H](CN(C)C(=O)Nc1ccc3c(c1)OCO3)O2	–	·	·	·	·
SMILES	TcdB inh	Anthrax LF inh2	Autofluor counter	BoNT-A LC inh2	BoNT F protease
O=C(NC(=S)Nc1cccc2[nH]ncc12)c1ccccc1	–	–	–	–	–
C[C@@H]1CN([C@@H](C)CO)C(=O)Cc2cc(NC(=O)NC3CCCCC3)ccc2O[C@@H]1CN(C)S(=O)(=O)c1ccccc1	–	·	·	·	·
COCCCNC(=S)NNC(=S)Nc1ccc(F)cc1F	·	–	21111	?	–
CCc1cc(C(=O)OC)c(NC(=O)CC2SC(N)=NC2=O)s1 (stereo unspecified)	–	–	–	–	–
CCOC(=O)N1CCN(C(=O)CN(c2ccc(OC)c(OC)c2)S(C)(=O)=O)CC1	·	–	16773	–	–
S=C(NCCc1ccccc1)N1Cc2cc(N3CCCCC3)ccc2-n2nncc2C1	–	–	32547	–	70
